Results: the supplement of paper PMC10498489
The whole screen tested about 2,300 compounds, of which about 330 (14%) showed activity.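 How the source made its calls: active = median modified Z-score above 1.96; inactive = 1.96 or below.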 Not all results are given here.

Each compound was assayed on HepG2 Srxn1-GFP reporter cells (+30 nM CDDO-Me) (assay: Srxn1-GFP intensity median modified Z-score relative to plate median; higher = stronger NRF2 / oxidative stress reporter activation, active = hit call of the paper). Conditions: 10 µM; exposure time: 24h.
Procedure, shortened: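 The modified Z-score of GFP intensity was computed per plate, and the median over replicates is reported. HepG2 Srxn1-GFP BAC reporter cells in three replicate plates were treated for 24 h with compound at 10 μM plus an NRF2 activator at 30 nM (≤0.1% DMSO). Per-cell cytoplasmic GFP came from confocal images, excluding those with under 100 cells, and scaling used 1.4826 × median absolute deviation.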

Srxn1-GFP intensity median modified Z-score, inactive:
O=c1c(-c2ccc(O)cc2)coc2cc(O)ccc12 [euspeclibcmpd2265] 0.00154
CN1C(C(=O)N=c2cccc[nH]2)C(=O)c2sc(Cl)cc2S1(=O)=O (stereo not drawn) [euspeclibcmpd458] -0.432
CCc1cn(C2OCC(O)C2CO)c(=O)[nH]c1=O (stereo not drawn) [euspeclibcmpd543] -0.196
N=c1[nH]c(=O)c2nc(CNc3ccc(C(=O)NC(CCC(=O)O)C(=O)O)cc3)cnc2[nH]1 (configuration not stated) [euspeclibcmpd579] 0.101
O=c1[nH]c(=O)n([C@H]2C[C@H](O)C(CO)O2)cc1I (some centres not stated) [euspeclibcmpd2208] 0
COc1cc2c(cc1OC)C1(O)C(=O)c3ccc(O)c(C(=O)O)c3OC1CO2 (configuration not stated) [euspeclibcmpd1511] -0.131
CC(=O)NC(CS)C(=O)O (configuration not stated) [euspeclibcmpd14] -0.532
C=C1c2c(Cl)ccc(O)c2C(=O)C2C(=O)[C@]3(O)C(=O)C(C(N)=O)C(=O)C(N(C)C)[C@@H]3[C@@H](O)[C@H]12 (stereo partly drawn) [euspeclibcmpd381] 0.0643
COc1ccc(O)cc1 [euspeclibcmpd4] -0.253
COc1ccc(-c2coc3c4c(c(CC=C(C)C)c(OC)c3c2=O)OC(C)(C)C=C4)cc1OC [euspeclibcmpd2197] -0.274
COc1cccc2c(O)c3c(O)c4c(c(O)c3c(O)c12)=C(OC1C[C@H](N)[C@H](O)[C@H](C)O1)C[C@](O)(C(=O)CO)C=4 (some centres not stated) [euspeclibcmpd2291] 0.455
CCCC[C@@H](CC)COC(=O)c1ccccc1O [euspeclibcmpd865] -0.26
CCOc1ccc(C(=O)c2ccc(OC)c(O)c2O)cc1 [euspeclibcmpd1975] -0.333
COc1cc(=NS(=O)(=O)c2ccc(N)cc2)[nH]c(OC)n1 [euspeclibcmpd399] -0.451
C[C@H]1O[C@H](OC[C@@H]2O[C@H](Oc3c(-c4ccc(OCCO)c(OCCO)c4)oc4cc(OCCO)cc(O)c4c3=O)[C@@H](O)[C@H](O)[C@H]2O)[C@@H](O)[C@@H](O)[C@@H]1O [euspeclibcmpd1205] -0.542
C[C@]12CCC(OC(=O)c3ccccc3)CC1CCc1ccccc12 (some centres not stated) [euspeclibcmpd2434] 0.0569
CC(=O)[C@@]1(O)CCC2C3CC=C4CC(=O)CC[C@]4(C)C3CC[C@@]21C (some centres not stated) [euspeclibcmpd1279] -0.195
O=P(O)(O)C(O)(Cc1cccnc1)P(=O)(O)O [euspeclibcmpd2383] -0.244
CCCCOC(=O)c1ccc(O)cc1 [euspeclibcmpd905] 0.67
CCCCC(=O)O[C@]1(C(=O)CO)[C@@H](C)CC2C3CC=C4CC(=O)C=C[C@]4(C)[C@@]3(F)C(O)C[C@@]21C (some centres not stated) [euspeclibcmpd36] -0.635
CC(O)Cn1cnc2c1c(=O)n(C)c(=O)n2C (configuration not stated) [euspeclibcmpd1230] 0.0469

Srxn1-GFP intensity median modified Z-score, active:
COc1cc([C@@H]2c3cc4c(cc3C(O[C@@H]3O[C@@H]5CO[C@@H](c6cccs6)OC5[C@H](O)[C@H]3O)C3COC(=O)C32)OCO4)cc(OC)c1O (some centres not stated) [euspeclibcmpd647] 8.51
COC(=O)C1=C(C)N=C(C)C(C(=O)OCCN2CCN(C(c3ccccc3)c3ccccc3)CC2)C1c1cccc([N+](=O)[O-])c1 (stereo not drawn) [euspeclibcmpd869] 5.13
O=C(O)Cc1cc(I)c(Oc2ccc(O)c(I)c2)c(I)c1 [euspeclibcmpd1243] 8.98
O=C1/C(=C/c2cccs2)CCC/C1=C\c1cccs1 [euspeclibcmpd465] 36.6
COc1c(O)cc2oc3cc(O)c(CC=C(C)C)c(O)c3c(=O)c2c1C=CC(C)C [euspeclibcmpd1547] 34.4
CC(C)/N=c1\cc2n(-c3ccc(Cl)cc3)c3ccccc3[nH]c-2cc1=Nc1ccc(Cl)cc1 [euspeclibcmpd891] 7.89
